Data as given in PubChem BioAssay (EPA / NIEHS).
Inconclusive results are not listed. Active and inactive are the calls of the source. Rule for the calls: active = hit-call score of the fitted dose curve at least 0.9, where 1 is the maximum; inconclusive = response in the unintended direction; inactive = score below 0.9.

assay: ACEA_ER_AUC_viability: ACEA Biosciences xCELLigence Real-Time Cell Analysis on Estrogen Receptor Agonism for Viability (AID 2283782);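 note: hit means loss of impedance signal meaning reduced cell growth or viability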
How it was run: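 Read-out: real-time electrical impedance (RT-CES) area under curve, loss of signal taken as reduced viability, normalized to DMSO baseline. T-47D cells, charcoal-stripped serum medium, compounds up to 100 uM final, continuous exposure, 80 h.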

| SMILES | outcome | AC50 |
| --- | --- | --- |
| CCN(CC)C(=O)N(CC)CC | inactive |  |
| CC(=O)CC(=O)Nc1ccc(C)cc1C | inactive |  |
| C[C@H]1C[C@@H](O)CC(C)(C)C1 |  | 50 µM (active) |
| CC(C)=CCCC(C)CC(=O)O (stereo not drawn) | inactive |  |
| CCOCCOCCOCC | inactive |  |
| CC(=O)O[C@@H]1C[C@@H]2CC[C@@]1(C)C2(C)C | inactive |  |
| COC(C)(C)CC(C)=O | inactive |  |
| Cc1ccc(N)c(S(=O)(=O)O)c1 | inactive |  |
| C=C(C)[C@H]1CC=C(C)C(=O)C1 | inactive |  |
| CCCCCCCCCC(C)C=O (stereo not drawn) | inactive |  |
| O=C(CS)OCCOC(=O)CS |  | 82.2 µM (active) |
| CN1CCOCC1 | inactive |  |
| CCN(CCC#N)c1ccc(N=Nc2ccc([N+](=O)[O-])cc2)cc1 | inactive |  |
| CCOC(=O)CN | inactive |  |
| CCCN(CCC)S(=O)(=O)c1ccc(C(=O)O)cc1 | inactive |  |
| C=CC(=C)CCCC(C)(C)OC(C)=O | inactive |  |
| CC/C=C\CC/C=C/CO |  | 50 µM (active) |
| Cc1cc(CCC(=O)OCCOCCOCCOC(=O)CCc2cc(C)c(O)c(C(C)(C)C)c2)cc(C(C)(C)C)c1O | inactive |  |
| CC(=O)Nc1ccc(C(=O)CCl)cc1 |  | 21.5 µM (active) |
| CC1=CC[C@@]23C[C@@H]1C(C)(C)[C@@H]2CC[C@H]3C |  | 78.5 µM (active) |
| COc1cc([C@@H]2c3cc4c(cc3[C@@H](O[C@@H]3O[C@@H]5CO[C@@H](C)O[C@H]5[C@H](O)[C@H]3O)[C@H]3COC(=O)[C@H]23)OCO4)cc(OC)c1O |  | 10.6 µM (active) |
| C=C(C)C(=O)OCCOCCOCCOC(=O)C(=C)C | inactive |  |
| CCOC(=O)CC(C)O (stereo not drawn) | inactive |  |
